This note sets out measurements from paper PMC11995724, “Antibiotic target discovery by integrated phenotypic and activity-based profiling of electrophilic fragments” (Cell chemical biology, 2025).

Hit rate of the full screen: of about 3,200 compounds, about 75 (2%) showed an effect of 50% or more. This is one part of a sample in which strong results are shown more often than they occur.

In this experiment the test system is T1, S. aureus MSSA476.
T1 construct: MSSA476
Also on record: species or system S. aureus MSSA476 (TSB) or V. cholerae SAD30 (LB); 384-well bacterial growth screen at 25 uM, OD600 relative to DMSO control. The conditions noted are these: relative growth, OD600, TSB; 25 µM; inhibitor.
As for `O=C(CCl)c1cn(-c2ccc(F)cc2)nn1` [10-F05], the “% of control remaining” value was 0%.
Consider `CCN(c1ccc(C(=O)CCl)cc1)S(C)(=O)=O` [10-F04, N-[4-(2-chloroacetyl)phenyl]-N-ethylmethanesulfonamide], for which the “% of control remaining” value was 2.1875%.
Regarding `CN(C(=O)CCl)C(c1ccc(Cl)cc1)C(F)(F)F` (centres unmarked) [7-J16, 2-chloro-N-[1-(4-chlorophenyl)-2,2,2-trifluoroethyl]-N-methylacetamide], the “% of control remaining” value is recorded as 101.413%.
The result for `CC(c1ccc(C(F)(F)F)cc1F)N(C)C(=O)CCl` (centres unmarked) [7-P18, 2-chloro-N-{1-[2-fluoro-4-(trifluoromethyl)phenyl]ethyl}-N-methylacetamide] reads 94.5055%; that for `CS(=O)(=O)NCCc1ccc(C(=O)CCl)cc1` [10-D06, N-{2-[4-(2-chloroacetyl)phenyl]ethyl}methanesulfonamide], 79.375%; that for `CCN1C(=O)CC[C@H](CNC(=O)C(C)Cl)[C@H]1c1cnn(C)c1` (mixture of isomers) [6-L13, rac-2-chloro-N-{[(2R,3S)-1-ethyl-2-(1-methyl-1H-pyrazol-4-yl)-6-oxopiperidin-3-yl]methyl}propanamide], 89.122%.
On to `C=CC(=O)NCc1ccc(C(=O)N2CCCOC(C)(C)C2)cc1` [3-N06, N-{[4-(2,2-dimethyl-1,4-oxazepane-4-carbonyl)phenyl]methyl}prop-2-enamide], for which the “% of control remaining” value was 118.764%.
Turning to `Cc1cccc(-n2cc(C(=O)CCl)nn2)c1` [10-L07], the “% of control remaining” value came to 0%.
`C=CC(=O)Nc1cc(-c2ccco2)nn1C(C)(C)C` [1-K19, N-[1-tert-butyl-3-(furan-2-yl)-1H-pyrazol-5-yl]prop-2-enamide]: the “% of control remaining” value stood at 129.407%.
Turning to `Cc1nn(CC(C)C)c(Cl)c1C1CCCN1C(=O)C(C)Cl` (centres unmarked) [7-P19, 2-chloro-1-{2-[5-chloro-3-methyl-1-(2-methylpropyl)-1H-pyrazol-4-yl]pyrrolidin-1-yl}propan-1-one], the “% of control remaining” value was found to be 108.32%.
In the case of `COC(=O)c1c(C(=O)CCl)c(C)n(C(C)C)c1C` [10-K21, methyl 4-(2-chloroacetyl)-2,5-dimethyl-1-(propan-2-yl)-1H-pyrrole-3-carboxylate], the “% of control remaining” value is 119.375%.
Consider `CCC(=O)N1CCc2cc(C(=O)CCl)ccc21` [10-C22, 1-[5-(2-chloroacetyl)-2,3-dihydro-1H-indol-1-yl]propan-1-one], for which the “% of control remaining” value was 125.938%.
Turning to `CC(Cl)C(=O)NC(C)c1ccc(C(F)(F)F)nc1Cl` (stereo not drawn) [7-G09, 2-chloro-N-{1-[2-chloro-6-(trifluoromethyl)pyridin-3-yl]ethyl}propanamide], the “% of control remaining” value was 111.774%.
`Cc1cc(C(=O)CCl)c(C)n1CCc1ccc(F)cc1` [10-G14, 2-chloro-1-{1-[2-(4-fluorophenyl)ethyl]-2,5-dimethyl-1H-pyrrol-3-yl}ethan-1-one]: the “% of control remaining” value is given as 123.75%.
